Results on 14 molecules are retold here after PubChem BioAssay (NCATS).

In assay [1] the target is Alpha-galactosidase A (Homo sapiens) (UniProt P06280). The assay is described as follows: Counterscreen for Glucocerebrosidase Inhibitors: qHTS Assay for Human alpha-Galactosidase at pH 4.5 (AID 992). Note: 0% is about no effect. Summed up:
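Enzyme at 2 nM final was combined with compound (0.7 nM to 77 uM) and 80 uM 4-methylumbelliferyl alpha-D-galactopyranoside in 50 mM citric acid, 0.005% Tween-20, pH 4.5. After 20 min at room temperature, fluorescence was read (Ex 365/Em 440 nm); AC50 came from Hill fits.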
A general note: A counterscreen serves to expose hits that act by an unwanted route or on another target.

Assay [2] concerns the target alpha-glucosidase (Oryza sativa, rice) (UniProt Q653V4). The assay is described as follows: Counterscreen for Glucocerebrosidase Inhibitors: qHTS Assay for Rice alpha-Glucosidase at pH 5.0 (AID 997).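 Note: 0% = full activity with enzyme and -100% = basal without enzyme.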 Summed up:
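Rice alpha-glucosidase (4 nM final) with 400 uM 4-methylumbelliferyl-alpha-D-glucopyranoside in citrate buffer pH 5.0, 20 min at room temperature, stopped at pH 10; fluorescence 365/440 nm, compounds 0.7 nM–77 uM, AC50 from Hill fits.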

The nature of assay [3]: qHTS Assay for Lipid Storage Modulators (AID 1519; calls by dose curve; for activity change, negative = inhibition: % is set by controls: 0 for no effect and ±100 for the full control effect). Conditions: Drosophila S3 cells, BODIPY lipid droplet/cell ratio, laser cytometry, cells loaded with oleic acid. Summed up: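 Cells seeded at 5,000 per well were treated with compounds over a concentration series and loaded with oleic acid (400 uM, as added). Lipid droplet fluorescence (488 nm excitation, 500-530 nm channel) was read by laser-scanning cytometry and normalized to 20 uM Triacsin C.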
For orientation: Quantitative high-throughput screening tests each substance at several concentrations.

For assay [4], the target named is DNA repair nuclease/redox regulator APEX1 (Homo sapiens) (UniProt P27695). The assay is described as follows: qHTS Validation Assay for Inhibitors of the Human Apurinic/apyrimidinic Endonuclease 1 (APE1) (AID 1705;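 note: TAMRA fluorescence gain over two minutes as APE1 cuts a quenched THF abasic duplex; % is set by controls: 0 for no effect and ±100 for the full control effect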). Summed up:
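Read-out: TAMRA fluorescence (525 nm ex, 598 nm em) from cleavage of a quenched THF abasic-site duplex, 50 nM final; activity taken as intensity change between third and first of three reads 60 s apart.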

Assay [5] in a line: Counterscreen for APE1 Inhibitors: Fluorescent Dye Displacement Validation Assay (AID 1707).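 Note: plate controls were ThO with dsDNA and no compound for no effect and ThO without dsDNA for full effect.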 Summed up: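 Thiazole Orange displacement from dsDNA: 250 nM ThO with 50 nM TAMRA-labelled abasic-site (tetrahydrofuran) duplex in 50 mM Tris-HCl pH7.5, 50mM NaCl, 2 mM MgCl2, 0.01% Tween-20. Loss of endpoint fluorescence (ex 480 nm, em 540 nm) flags DNA binders.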
A short description of assay [6]: qHTS for differential inhibitors of proliferation of Plasmodium falciparum line 7G8 (AID 1815).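 Note: parasite growth measured after three days of incubation; plate controls were vehicle wells for no effect and reference inhibitor wells for full effect.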
The nature of assay [7]: qHTS for differential inhibitors of proliferation of Plasmodium falciparum line GB4 (AID 1816).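 Note: parasite growth measured after 72 h incubation; 0% = vehicle DMSO and -100% = reference inhibitor.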 Conditions: Potency: Plasmodium falciparum GB4 proliferation inhibition.
Assay [8] is described as follows: qHTS for differential inhibitors of proliferation of Plasmodium falciparum line 3D7 (AID 1876). Note: potency is the fitted concentration of half-maximal effect.
A short description of assay [9]: qHTS for differential inhibitors of proliferation of Plasmodium falciparum line D10 (AID 1877).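 Note: parasites grown with compound for 72 h before DNA staining; plate controls were vehicle wells for no effect and reference inhibitor wells for full effect.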
Assay [10] in a line: qHTS for differential inhibitors of proliferation of Plasmodium falciparum line Dd2 (AID 1882).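 Note: compound exposure of 72 h on infected erythrocytes; plate controls were DMSO vehicle for no effect and 0.29 µM artemisinin for full effect; nearly all actives have a fitted effect of over 65% in size.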 Conditions: Potency: Plasmodium falciparum Dd2 proliferation inhibition. An outline of the steps: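 SYBR Green I DNA fluorescence read-out, ex 485/em 535 nm. Signals were normalized to 0.29 uM artemisinin and DMSO wells, then corrected using vehicle-only plates flanking each stack. Parasite growth ran 72 h in erythrocytes before lysis.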

The nature of assay [11]: qHTS for differential inhibitors of proliferation of Plasmodium falciparum line HB3 (AID 1886).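 Note: parasites grown with compound for 72 h before SYBR Green readout; plate controls were vehicle for no effect and reference inhibitor for full effect.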 Conditions: Potency: Plasmodium falciparum HB3 proliferation inhibition.
The target of assay [12] is Endonuclease 4 (Escherichia coli (strain K12)) (UniProt P0A6C1). The assay is described as follows: Counterscreen for APE1 Inhibitors: qHTS Validation Assay for Inhibitors of Endonuclease IV (AID 1708). Note: % is set by controls: 0 for no effect and ±100 for the full control effect. An outline of the steps: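 Enzymatic AP-site incision assay using a double-stranded THF substrate labelled with TAMRA and BHQ-2; released fluorescence signals activity. Enzyme 2 nM, substrate 50 nM, 15 min compound preincubation.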

Assay [13] in a line: qHTS for differential inhibitors of proliferation of Plasmodium falciparum line W2 (AID 1883).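 For activity change, negative = inhibition: 0% = vehicle wells and -100% = control inhibitor wells.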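 Note: parasites grown with compound for 72 h before lysis and staining.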 Note: potency is the fitted concentration of half-maximal effect. Conditions: Potency: Plasmodium falciparum W2 proliferation inhibition.
Assay [14] in a line: Validation of Assay for Modulators of Lamin A Splicing (AID 1459; active = well fitted curve in the direction sought with a large enough effect in the signal ratio; the % refers to the signal ratio;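 note: cells exposed to compound for two days before reading; 0% is about no effect; ratio rise marks activators and ratio drop marks inhibitors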). An outline of the steps: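 Readout: ratio of GFP (500-530 nm) to RFP (575-640 nm) total object intensity by 488 nm laser-scanning cytometry after 48 hrs. Cells were HeLa S3 clones carrying lamin A-EGFP minigene plus DsRed2 viability reporter; vehicle 0.5% DMSO final.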
The nature of assay [15]: qHTS Assay for Modulators of Human Peripheral Myelin Protein 22 (PMP22) Expression/Activity (AID 1967; active = well fitted curve in the direction sought with a large enough effect in the signal ratio; the % refers to the signal ratio;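 note: 0% = untreated cells and 100% end not stated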). An outline of the steps:
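Mouse MSC80 Schwann line, Pmp22 promoter–CBG68 reporter, EF-alpha–CBR internal control. 24h compound exposure, 37 °C/5% CO2, DMEM + 10% FBS. Readout: corrected green/red luminescence ratio, normalized to untreated cells; concentration-response curves fitted and classified.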

Assay [16] in a line: Cell Viability - LYMP2-018 (AID 985).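 Note: compound exposure lasted 24 hr at 37 °C; plate controls were DMSO only for no effect and tetraoctylammonium bromide at 92 µM for full effect; nearly all actives have a fitted effect of over 50% in size.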 An outline of the steps:
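Acute cytotoxicity is scored as a concentration-dependent drop in intracellular ATP after 24 hr exposure of the lymphoblastoid line in complete culture medium, measured by luciferase luminescence. Potency is expressed as AC50 from Hill modelling.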

Assay [17] can be described thus: Cell Viability - LYMP2-020 (AID 986).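 Note: plate controls were DMSO only for no effect and tetraoctylammonium bromide at 92 µM for full effect; nearly all actives have a fitted effect of over 55% in size.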 Summed up:
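Acute cytotoxicity in a human lymphoblastoid line is scored as a concentration-dependent fall in cellular ATP after 24 hr at 37 C in complete medium. The positive control is tetraoctylammonium bromide, and potency is given as Hill-fit AC50.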

Assay [18] is described as follows: Cell Viability - LYMP2-022 (AID 987).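 Note: 0% = DMSO alone and full effect = tetraoctylammonium bromide at 92 µM; nearly all actives have a fitted effect of over 55% in size.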 An outline of the steps: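 Acute toxicity in a human lymphoblastoid line is scored as decreased intracellular ATP after 24 hr compound treatment at 37 C. ATP is measured by CellTiter-Glo luminescence; curves are fitted with the Hill equation to give AC50.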
Assay [19] can be described thus: Cell Viability - LYMP2-026 (AID 989). Note: % is set by controls: 0 for no effect and ±100 for the full control effect; nearly all actives have a fitted effect of over 50% in size. Summed up: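 Concentration-dependent loss of intracellular ATP in human lymphoblastoid cells after 24 hr at 37 C, quantified by luciferase luminescence. AC50 derived from standard Hill equation.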
Assay [20] can be described thus: Cell Viability - LYMP1-002 - Assay at 40 hr (AID 994).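 Note: 0% = DMSO only and full inhibition = 92 µM tetraoctylammonium bromide; nearly all actives have a fitted effect of over 60% in size.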 Summed up:
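Viability in the human lymphoblastoid line was measured as intracellular ATP via CellTiter-Glo after 40 hr compound exposure. Tetraoctylammonium bromide served as positive control.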

Where [21] appears, read: measured here: cell count channel max response.
Setting [22] is: measured here: lipid channel max response.

Structures are written as SMILES. Where “and” joins values, the source holds several entries; their conditions need not be identical. Identical values can stand only once. Records with an inconclusive call do not appear. Calls of active or inactive are those of the source. Unless noted, calls come from the whole dose curve; as a rule, active = well fitted curve in the direction sought with a large enough effect; inconclusive = small, poorly fitted or top-dose-only effect, or another doubt; inactive = no such curve, though single readings can be large; an effect the other way counts as inactive or inconclusive.

DNA repair nuclease/redox regulator APEX1 (Homo sapiens), sequence (P27695 whole entry, looked up): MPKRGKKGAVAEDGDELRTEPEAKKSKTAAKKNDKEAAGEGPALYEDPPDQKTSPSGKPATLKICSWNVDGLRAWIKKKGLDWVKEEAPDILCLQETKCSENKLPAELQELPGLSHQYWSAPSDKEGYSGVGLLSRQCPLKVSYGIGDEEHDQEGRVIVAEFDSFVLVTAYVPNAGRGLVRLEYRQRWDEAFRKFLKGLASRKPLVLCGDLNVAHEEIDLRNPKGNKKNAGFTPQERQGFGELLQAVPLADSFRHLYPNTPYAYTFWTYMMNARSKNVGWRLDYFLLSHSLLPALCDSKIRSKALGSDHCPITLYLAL
Alpha-galactosidase A (Homo sapiens), sequence (P06280 whole entry, looked up): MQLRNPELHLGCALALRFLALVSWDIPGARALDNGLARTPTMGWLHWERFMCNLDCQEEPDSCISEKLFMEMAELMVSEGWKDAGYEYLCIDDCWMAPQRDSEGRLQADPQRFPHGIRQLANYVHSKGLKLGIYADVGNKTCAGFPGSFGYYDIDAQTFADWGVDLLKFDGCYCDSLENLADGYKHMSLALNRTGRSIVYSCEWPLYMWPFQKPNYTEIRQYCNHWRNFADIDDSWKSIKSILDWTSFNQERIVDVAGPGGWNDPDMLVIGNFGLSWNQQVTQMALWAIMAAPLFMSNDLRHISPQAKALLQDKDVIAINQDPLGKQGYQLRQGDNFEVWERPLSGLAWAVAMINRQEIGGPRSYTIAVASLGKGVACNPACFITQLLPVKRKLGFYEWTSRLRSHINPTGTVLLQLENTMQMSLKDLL

For `CCN(CC)CCOC(=O)c1ccc(N)cc1`, the result in assay [1], in [2], in [4] and in [5] was inactive. Further, the activity change, negative = inhibition in assay [3] (at 25.7 µM (top of the series)) is -0.292% (inactive); in [3] (at 57.5 µM (top of the series)) it was 1.41% (inactive). Further, the max response in [3] (setting [21]) was 4.92% and -22.1%; in assay [3] (setting [22]) it was 5.47% and -19.5%. The Potency result in assay [6], in [7], in assay [8], in assay [9], in assay [10] and in assay [11] was “inactive” each time.

For the molecule `NC(N)=Nc1nc(CSCC/C(N)=N/S(N)(=O)=O)cs1`, the call in assay [1], in [2], in [4], in [5] and in assay [12] was inactive. Also, the activity change, negative = inhibition in [3] (at 25.7 µM (top of the series)) is -0.328% (inactive); in assay [3] (at 57.5 µM (top of the series)), 0.654% (inactive). Moreover, the max response was 10.2% and -8.15% in [3] (setting [21]); 9.12% and -7.51% in assay [3] (setting [22]). Also, the Potency result in [6], in [7], in assay [8], in assay [9], in [10] and in assay [13] was “inactive” throughout. Further, in assay [11], the Potency entry was “inactive”.

With `O=C1NCC2(CCN(CCc3ccccc3)CC2)O1`, the call in [1], in assay [2], in [14], in [4], in [5] and in assay [15] was inactive. For the same molecule, the activity change, negative = inhibition in assay [3] (at 25.7 µM (top of the series)) was -2.42% (inactive); in assay [3] (at 57.5 µM (top of the series)), 11.9% (inactive) and -0.152% (inactive). In addition, the max response in [3] (setting [21]) was -3.3% and 25.9% and -24.6%; in assay [3] (setting [22]), -4.45% and 48.5% and -24.1%. Besides, the Potency result in [6], in assay [8], in assay [9], in assay [10] and in [11] was “inactive” throughout.

`COc1ccccc1N1CCN(CCCNc2cc(=O)n(C)c(=O)n2C)CC1`: the result in assay [1], in [2], in [4], in assay [5] and in assay [12] was inactive. Further, the figures for the activity change, negative = inhibition in [3] (at 25.7 µM (top of the series)) and in [3] (at 57.5 µM (top of the series)) were 0.233% (inactive) and 1.54% (inactive), respectively. In addition, the max response was -9.35% and -6.19% in [3] (setting [21]); -9.3% and -4.74% in assay [3] (setting [22]). Also, the Potency entry in assay [6] and in assay [10] was “inactive” each time. The Potency in assay [8] and in assay [13] was 10 µM (active) each time.

With `COc1ccc2c3c1OC1C[C@@H](O)C=C[C@@]31CCN(C)C2` (stereo partly specified), the activity change, negative = inhibition in assay [3] (at 25.7 µM (top of the series)) was -1.59% (inactive); in assay [3] (at 57.5 µM (top of the series)), -3.75% (inactive). The max response was 1.47% and -27.6% in [3] (setting [21]); -1.31% and -11.1% in [3] (setting [22]).

For `CCN1CCC[C@H]1CNC(=O)c1cc(S(N)(=O)=O)ccc1OC`, the outcome in [1], in [2], in assay [4], in [5] and in [12] was inactive. Moreover, the activity change, negative = inhibition in [3] (at 25.7 µM (top of the series)) was -2.7% (inactive); in assay [3] (at 57.5 µM (top of the series)), -2.29% (inactive) and -0.529% (inactive). Also, the max response is -6.81% and 8.22% and 14.9% in [3] (setting [21]); -10.9% and 9.44% and 14.1% in assay [3] (setting [22]). Also, the Potency result in assay [6], in assay [7], in [8], in assay [9], in assay [10] and in assay [13] was “inactive” throughout. Also, the Potency result in assay [11] was “inactive”.

Consider `C[C@]12CCC3c4ccc(O)cc4CCC3C1CCC2=O` (stereo partly specified), for which, in [3] (at 57.5 µM (top of the series)), the activity change, negative = inhibition is 3.27% (inactive). For the same molecule, the values for the max response in [3] (setting [21]) and in assay [3] (setting [22]) were -11.3% and -4.67%, respectively.

For the molecule `COc1ccc(-c2coc3cc(O)cc(O)c3c2=O)cc1`, the activity change, negative = inhibition in assay [3] (at 57.5 µM (top of the series)) was 4.62% (inactive) and -2.47% (inactive). Besides, the max response is -4.41% and 15.8% in [3] (setting [21]); 0.883% and 14.1% in assay [3] (setting [22]).

`COc1ccc(-c2coc3cc(O)ccc3c2=O)cc1`: the activity change, negative = inhibition in assay [3] (at 57.5 µM (top of the series)) was -1.11% (inactive). The max response in assay [3] (setting [21]) was found to be 3.06%; in [3] (setting [22]) it was 2.76%.

In the case of `O=c1cc(-c2ccccc2)oc2cc(O)cc(O)c12`, the activity change, negative = inhibition was -11.6% (inactive) in assay [3] (at 25.7 µM (top of the series)); 1.96% (inactive) and -20.6% (inactive) in assay [3] (at 57.5 µM (top of the series)). The max response in [3] (setting [21]) was -13.1% and 8.12% and 6.97%; in [3] (setting [22]) it was -20.8% and 15.3% and -13.5%.

Consider `Nc1ncnc2c1ncn2[C@@H]1O[C@@H](CO)[C@H](O)[C@H]1O`, for which the activity change, negative = inhibition in [3] (at 25.7 µM (top of the series)) is -0.901% (inactive). The max response in assay [3] (setting [21]) is -3.51%; in [3] (setting [22]) it was -9.07%.

Regarding `NCCS`, the result in assay [1], in assay [2], in [4], in assay [5] and in assay [12] was inactive. For the same molecule, the activity change, negative = inhibition in [3] (at 57.5 µM (top of the series)) is 0.57% (inactive). Further, the max response was -11.3% in assay [3] (setting [21]) and -9.57% in [3] (setting [22]). Moreover, the Potency result in assay [6], in assay [7], in [8], in assay [9], in assay [10] and in assay [13] was “inactive” in each case. Moreover, the Potency entry in [11] was “inactive”.

Turning to `O=c1c(O)c(-c2ccc(O)cc2)oc2cc(O)cc(O)c12`, the Potency entry in [16], in assay [17], in assay [18], in [19] and in assay [20] was “inactive” throughout. The activity change, negative = inhibition in assay [3] (at 25.7 µM (top of the series)) was -1.01% (inactive); in [3] (at 57.5 µM (top of the series)), 9.57% (inactive). Moreover, the max response is -23.1% and 1.49% in assay [3] (setting [21]); -23.3% and 13.5% in [3] (setting [22]).

As to `COc1ccc(C2Sc3ccccc3N(CCN(C)C)C(=O)C2OC(C)=O)cc1` (stereo unspecified), in assay [3] (at 57.5 µM (top of the series)), the activity change, negative = inhibition is 6.14% (inactive). Moreover, the max response is 15.8% in [3] (setting [21]) and 23.3% in assay [3] (setting [22]).
